# MCF10A rerep = DNA re-replication induction in MCF 10a cells; MCF 10A DNA re-replication, Hoechst nuclear intensity, 48 h; Potency, µM (highest dose often 46.1 µM), inactives show top-dose activity, positive = re-replication, usual class: activators; 2.9% of 350,000 active; AID 624296; further: % of control where 0% means no effect; nearly all actives have a fitted effect of over 50% in size
# KB-3-1 tox = KB-3-1 parental cell cytotoxicity; Potency, µM (doses to about 46.1 µM), actives largely listed as cytotoxic; KB-3-1 viability, CellTiter-Glo ATP luminescence, 72 h; 1.4% of 400,000 active; further: on the % scale 0 is the no-effect control and ±100 the full control effect; nearly all actives have a fitted effect of over 60% in size
#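 Cytotoxicity in the drug-sensitive parental line KB-3-1 was scored as loss of CellTiter-Glo luminescence following 72 h incubation with compound. Values come from curve fitting of normalized concentration-response data.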
# KB-V1 cytotox = kills drug-selected multidrug resistant KB-V1 cells; KB-V1 MDR cells viability, CellTiter-Glo, 72 h; Potency, µM (top dose mostly 46.1 µM), hits mostly cytotoxic; 3.4% of 400,000 active; AID 1347076; further: on the % scale 0 is the no-effect control and ±100 the full control effect; nearly all actives have a fitted effect of over 60% in size
#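 KB-V1 cells (P-gp-expressing MDR subline of KB-3-1) in phenol-red-free DMEM with 10% FBS were exposed to library compounds over a concentration series for 72 h at 37 degrees C. Viability read by CellTiter-Glo luminescence; concentration-effect curves fitted after normalization.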
# SW480 rerep = DNA re-replication induction in SW480 cells; Potency, µM (series often up to 46.1 µM), without a hit: top-dose re-replication activation, usual class: activators; AID 624297; SW480 DNA re-replication, Hoechst DNA content imaging, 48 h; 1.8% of 340,000 active; further: % of control where 0% means no effect; nearly all actives have a fitted effect of over 55% in size
#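 Image-based read-out: total Hoechst fluorescence of nuclei (405 nm excitation, 500-530 nm emission), with hits raising the fraction of high-intensity nuclei. SW480 colon cells incubated 48 hr with compounds at 37 C.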
# PINK1 expr mod = changes PINK1 expression; PINK1 immunofluorescence, high-content cytometry, 24 h; Potency, µM (series often up to 76.6 µM), for the others: at the top dose activation (PINK1 increase), hits mostly activators; 0.2% of 410,000 active; active means well fitted activation curve with a large enough effect; inconclusive means small, poorly fitted or top-dose-only effect; cell line not stated here; further: % of control where 0% means no effect; nearly all actives have a fitted effect of over 65% in size
#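 PINK1 protein, normally rapidly degraded, was detected by immunofluorescence after 24 hour compound treatment of a stable cell line. Titration data (5 concentrations) came from laser-scanning cytometry, with CCCP-treated wells as controls.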
# PTAP TSG101 blk = blocks PTAP/TSG101 interaction to inhibit HIV-1 budding; Q99816; Fluorescence polarization, FITC-PTAP peptide / Tsg101 binding; Potency, µM (doses to about 115 µM), for inactives: at the top dose activity change, negative = inhibition, actives largely listed as inhibitors; 340,000 tested, under 10 active; active means well fitted inhibition curve with a large enough effect in the main read-out, with a control signal flat, not every such curve was filed as active; inconclusive means small, poorly fitted or top-dose-only effect, or effect the other way, or a change in a side signal; inactive means no such curve, though single readings can be large or run the other way; further: % of control where 0% means no effect
# Target sequence (Q99816 whole entry, looked up): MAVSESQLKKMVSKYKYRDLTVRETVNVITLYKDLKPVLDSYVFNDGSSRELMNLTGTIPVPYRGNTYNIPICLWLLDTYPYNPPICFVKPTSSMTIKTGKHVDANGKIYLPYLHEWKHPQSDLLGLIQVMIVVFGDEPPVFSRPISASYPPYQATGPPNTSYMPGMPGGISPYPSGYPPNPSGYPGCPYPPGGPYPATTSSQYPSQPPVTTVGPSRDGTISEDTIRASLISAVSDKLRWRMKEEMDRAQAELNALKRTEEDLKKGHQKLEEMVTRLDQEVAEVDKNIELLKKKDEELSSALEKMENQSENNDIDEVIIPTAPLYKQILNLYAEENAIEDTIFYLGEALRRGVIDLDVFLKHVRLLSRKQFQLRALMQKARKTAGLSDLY
#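 Fluorescence polarization binding of Tsg101 binding domain (10 uM final) to FITC-labeled PTAP peptide (50 nM final) in HEPES pH 7.5 buffer with NaCl, Tween 20, EDTA, TCEP. Compounds added before peptide; binding 20 min at RT.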
# * = called active by the depositor; i = inactive; ? = inconclusive; nt = no result given; [ ] = dose if it differs, or a comment. Sampled rows, rich in hits. Any-hit rate of the full collection: about 6.8%. Unless noted, the call rests on the fitted dose curve; in most records, active means well fitted curve in the direction sought with a large enough effect; inconclusive means small, poorly fitted or top-dose-only effect, or another doubt; inactive means no such curve, though single readings can be large; an effect the other way counts as inactive or inconclusive. Potency means the concentration at half of the fitted maximal effect.
SMILES,MCF10A rerep,KB-3-1 tox,KB-V1 cytotox,SW480 rerep,PINK1 expr mod,PTAP TSG101 blk
CN[C@H]1CCc2cc(OC)c(OC)c(OC)c2-c2ccc(N(C)CC(OC)OC)c(=O)cc21,131%,2.6µM*,?,?,12%,-6%
Cc1c(C(=O)NCc2ccc(F)cc2)c(-c2ccccc2)nn1-c1ccccc1,?,i,i,-3%[9.22 µM],3%,-1%
CNC(=O)C1CCC(Cn2c(=O)c3sccc3n(CC(=O)Nc3ccccc3)c2=O)CC1 (stereo not drawn),nt,i,?,nt,1%,nt
Cc1ccc(-c2nc3n(n2)C(c2ccccc2Cl)C=C(c2ccc(Cl)cc2)N3)cc1 (stereo not drawn),nt,i,i,nt,0%,nt
CC(Sc1nnc(CN2CCCC2)n1Cc1ccccc1)C(=O)Nc1ccc(F)cc1Cl (stereo not drawn),?,i,i,3.7µM*,2%,-3%
COc1cccc(N2CCN(C(=O)c3cccn3-c3nnc(N4CCCC4)s3)CC2)c1,nt,i,i,nt,-1%,nt
CC(C)CCNS(=O)(=O)c1ccc(N2CCCCS2(=O)=O)cc1,nt,?,i,nt,2%,nt
COc1ccc(N=C2SC(CC(=O)Nc3ccccc3OC)C(=O)N2Cc2ccco2)cc1 (stereo not drawn),14%,i,i,11%,1%,-1%
Cc1ccc(S(=O)(=O)CC2CSc3nc4ccccc4n32)cc1 (stereo not drawn),0%,0.73µM*,0.52µM*,-9%,-3%,-4%
COc1ccc(CC(=O)N/N=C/c2c(C)n(C)c3ccccc23)cc1OC,7.3µM*,?,?,15µM*,4%,-5%
COc1ccc(NC(=O)CCS(=O)(=O)c2nc(-c3cccs3)cc(C(F)(F)F)n2)cc1OC,nt,nt,nt,nt,1%,nt
Cc1ccc(CNC(=O)CSc2ncc3c(n2)-c2cc(Cl)ccc2N(C)S3(=O)=O)cc1,nt,i,i,nt,0%,nt
Cc1cc(C)cc(NC(=O)c2cc(C)nc3c2c(C)nn3-c2ccccc2)c1,nt,?,?,nt,0%,nt
CCC(=O)N(CCC1(C(C)C)CCOC(C)(C)C1)Cc1ccco1 (stereo not drawn),-105%[0.0737 µM],i,i,11%,0%,-2%
CCOC(=O)[C@]12CCC=C1N(Cc1cccc3ccccc13)C(=O)[C@H](CC(=O)NCc1ccc(C)o1)C2,nt,i,12µM*,nt,-1%,nt
CCOC(=O)c1c(NC(=O)Cc2ccccc2)sc2c1CC(C)(C)NC2(C)C,7%,i,i,2%,4%,1%
CCOc1cccc(/C=N/NC(=O)C2CCCC2)c1O,9%,i,i,5.8µM*,1%,-5%
O=C(c1ccccc1)c1nn(-c2cccc(Cl)c2)c2nc(-c3ccccc3)cc(=O)n12,-7%,?,4.1µM*,15%,?,-1%
CC(=O)N1N=C(c2cccc([N+](=O)[O-])c2)OC1c1ccc(Cl)cc1Cl (stereo not drawn),?,i,21µM*,-2%,-1%,-1%
COc1ccc(-n2cc(-c3ccccc3)[n+]3c2CCCCC3)cc1,23%,?,i,?,1%,-1%
O=C(Nc1c2ccccc2nc2ccccc12)C(Cl)(Cl)Cl,13µM*,?,i,?,-1%,-4%
COc1cc(/C=C2\CC(C(C)(C)C)C/C(=C\c3cc(OC)c(OC)c(OC)c3)C2=O)cc(OC)c1OC (stereo not drawn),3.3µM*,8.2µM*,i,7.3µM*,0%,-5%
CCOC(=O)c1c(-c2ccc(C)cc2)csc1NC(=O)c1nc(SC(C)C)ncc1Cl,nt,i,i,nt,0%,nt
COc1ccc(C(=O)Nc2c(O)ccc3ccccc23)cc1OC,0%,i,i,-19%,3%,-5%
O=C(Nc1ccc(Cl)cn1)c1ccccc1F,13µM*,23µM*,?,12µM*,3%,-3%
SMILES,MCF10A rerep,KB-3-1 tox,KB-V1 cytotox,SW480 rerep,PINK1 expr mod,PTAP TSG101 blk
O=C(NNC(=S)Nc1ccc(Cl)cc1)c1ccccc1OC(F)F,17%,18µM*,3.3µM*,?,?,0%
CC(C)CCNC(=O)c1ccc2c(c1)NC(=O)C(CS(=O)(=O)Cc1ccc(F)cc1)N2 (stereo not drawn),nt,i,i,nt,-1%,nt
COc1cc(NC(=O)CSc2nc3nc(C)c(Cc4ccccc4)c(C)n3n2)cc(OC)c1OC,nt,i,i,nt,-1%,nt
COc1ccc(OC)c(/C=C/c2nc3ccccc3[nH]c2=O)c1,13µM*,i,i,21µM*,16%,?
CCc1nnc(NC(=O)CSc2nnc(-c3ccccc3O)o2)s1,17%,i,?,-2%,1%,-6%
CCN(CC)S(=O)(=O)c1csc(C(=O)NCc2ccccc2)c1,0%,i,21µM*,-1%,-1%,-3%
C=C(C)C(=O)OC1(C(F)(F)F)Oc2cc(C)ccc2NC1=O (stereo not drawn),16µM*,i,i,?,0%,-3%
Nc1ccc(C(=O)N/N=C/c2cn(Cc3ccccc3F)c3ccccc23)cc1,2%,?,i,-5%,2%,-4%
CC(C)CN(C(=O)COC(=O)C12CC3CC(CC(C3)C1)C2)c1c(N)n(Cc2ccccc2)c(=O)[nH]c1=O,-21%,?,i,4.1µM*,-2%,3%
C=CC[C@H](c1ccc(F)cc1)N(CC(C)C)S(=O)(=O)C=C,nt,?,i,nt,nt,nt
CCOC(=O)c1ccc(NC(=O)C2CCCN(c3ncnc4onc(-c5ccc(F)cc5)c34)C2)cc1 (stereo not drawn),nt,i,i,nt,-1%,nt
CCOC(=O)C1C(=O)CC(O)(c2ccccc2)CC1c1ccccc1 (stereo not drawn),17%,i,23µM*,2%,-1%,-3%
O=C(c1ccc(CS(=O)(=O)c2cccc(C(F)(F)F)c2)o1)N1CCN(c2ccccn2)CC1,?,i,18µM*,1%,4%,-1%
COc1ccc2c(c1)c1c(c(=O)n(-c3cccc(Cl)c3)c(=O)n1CC(=O)N1CCCC1)n2C,nt,i,?,nt,0%,nt
CC(C)C(=O)N1CCN(c2ccc(NC(=O)c3ccc([N+](=O)[O-])o3)cc2)CC1,2.6µM*,?,?,2%,-1%,-3%
O=c1cc(-c2ccccc2Cl)oc2c([N+](=O)[O-])c(O)cc(O)c12,0.82µM*,i,i,-3%,1%,-13%
CCOc1ccc(OCc2ccc(C(=O)N3N=C(C(F)F)CC3(O)C(F)F)o2)cc1 (stereo not drawn),1%,i,16µM*,4%,1%[38.3 µM],-3%
COc1ccc(-n2c(CNC(=O)c3cccc(OC)c3OC)nnc2SC)cc1,nt,nt,nt,nt,3%,nt
CCOC(=O)c1ccc(NS(=O)(=O)c2cn(C)c(C)n2)cc1,nt,i,i,nt,-5%,nt
CC(C)(C)c1ccc(C(=O)CCCN2CCC(OC(c3ccccc3)c3ccccc3)CC2)cc1,12µM*,nt,nt,-3%,nt,nt
